According to the supplement of paper PMC3334620:
The full ranking holds about 33,000 sequences; the median of “E-score (-0.5 to 0.5)” is about -0.012, and the highest 2% start at about 0.29. The entries come from a sample that favours the highest values as a whole.

Target: T1, Ybr033w (UniProt P38073)
T1 sequence: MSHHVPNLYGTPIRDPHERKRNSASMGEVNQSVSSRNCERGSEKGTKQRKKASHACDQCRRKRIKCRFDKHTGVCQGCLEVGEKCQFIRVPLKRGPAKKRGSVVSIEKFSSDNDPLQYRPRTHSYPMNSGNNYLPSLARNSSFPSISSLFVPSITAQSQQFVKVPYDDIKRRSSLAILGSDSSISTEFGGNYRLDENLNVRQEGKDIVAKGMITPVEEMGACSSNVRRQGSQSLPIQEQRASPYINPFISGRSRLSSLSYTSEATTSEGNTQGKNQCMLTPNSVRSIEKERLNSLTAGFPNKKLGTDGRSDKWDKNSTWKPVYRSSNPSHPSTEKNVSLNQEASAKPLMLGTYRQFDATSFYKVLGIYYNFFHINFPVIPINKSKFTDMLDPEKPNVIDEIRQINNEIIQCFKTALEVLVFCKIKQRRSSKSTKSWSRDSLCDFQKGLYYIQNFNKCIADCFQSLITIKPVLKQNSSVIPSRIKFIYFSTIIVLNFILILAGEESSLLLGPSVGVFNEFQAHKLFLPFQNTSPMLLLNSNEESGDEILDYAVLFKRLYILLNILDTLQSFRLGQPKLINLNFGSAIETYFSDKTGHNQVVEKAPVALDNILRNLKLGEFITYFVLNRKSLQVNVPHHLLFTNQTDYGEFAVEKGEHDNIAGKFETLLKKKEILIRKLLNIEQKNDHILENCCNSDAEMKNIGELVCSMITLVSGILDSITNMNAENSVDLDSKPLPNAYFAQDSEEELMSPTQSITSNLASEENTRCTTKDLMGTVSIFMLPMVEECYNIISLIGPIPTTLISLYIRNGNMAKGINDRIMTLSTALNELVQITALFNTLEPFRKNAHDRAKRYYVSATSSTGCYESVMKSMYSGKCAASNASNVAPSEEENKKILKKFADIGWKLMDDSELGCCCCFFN
Experiment: PBM E-score (8-mer binding enrichment) (E-score (-0.5 to 0.5)); higher = stronger / more preferred TF binding
Conditions: protein concentration: 200 nM; construct: GST-full length
Summary of the method: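 Yeast transcription factors, full-length or as DNA-binding domains, were expressed with a GST tag using PURExpress in vitro transcription/translation. At about 100-200 nM they were applied to universal all-10-mer Agilent arrays, double-stranded by primer extension on fresh or once-stripped slides. Fluorescent anti-GST detected bound protein, and masliner normalised the scans. E-scores for ungapped eight-base words, pooled with reverse complements, came from the Universal PBM Analysis Suite.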

Row | Sequence | PBM E-score
1 | TGGGAAAA | 0.316
2 | GATTAAGC | 0.104
3 | ATCATGAC | 0.0647
4 | AATTATTC | 0.423
5 | AAATTATG | 0.227
6 | CTTTAGTA | 0.0159
7 | AATTACTA | 0.234
8 | ACCGTGAC | -0.159
9 | ACTTATAC | 0.244
10 | CGGTTGCA | -0.122
11 | TAGGAAAA | 0.229
12 | AATAGGAG | -0.253
13 | TATACTGA | 0.351
14 | GCTAATTA | 0.175
15 | AATCAATT | 0.247
16 | GGATCTAA | -0.0711
17 | ACGGAATA | 0.351
18 | TACCTTGA | 0.0473
19 | TATTACAA | 0.307
20 | GTGCGCAC | 0.0505
21 | ATTCAGAC | 0.0909
22 | ACTTTATC | 0.277
23 | CGACTGCA | -0.126
24 | ATCTTGCG | 0.0267
25 | GTAATAGA | 0.17

Row | Sequence | PBM E-score
26 | TAGACGCA | -0.0494
27 | ACAATTTA | 0.225
28 | ATGACAAG | -0.0461
29 | ATGAAGAA | 0.126
30 | GACGGTCC | -0.273
31 | ATGTGCTA | 0.208
32 | AGGATAAT | 0.36
33 | GAAAAATA | 0.397
34 | CACGCGCG | -0.0876
35 | ATTTAATG | 0.244
36 | TCTCAAAA | 0.143
37 | ACAGCACA | 0.144
38 | CGCAGGTC | -0.168
39 | GAATATTC | 0.344
40 | AATCACCA | 0.295
41 | TTCAAGAA | 0.296
42 | GAATTTCC | 0.343
43 | ATATTTTA | 0.3
44 | GAGTTTTA | 0.146
45 | ACCCCCTG | -0.454
46 | ATTACTAA | 0.225
47 | TGATAACA | 0.176
48 | CGTCTTCC | -0.215
49 | ATCCATGA | -0.0662
50 | AAGCCCTA | -0.124

Row | Sequence | PBM E-score
51 | ATGATTCC | 0.336
52 | GTGGTAGA | -0.158
53 | GGATCAAA | 0.367
54 | AAAATTAT | 0.358
55 | ACGAAAAT | 0.259
56 | GCCGGTTA | -0.0903
57 | AATTTTCA | 0.252
58 | CAGTTATA | 0.074
59 | AAACTCAT | 0.274
60 | AAAATTTC | 0.132
61 | TTAATTAA | 0.241
62 | CTCTCTCC | -0.21
63 | CCCCAAAC | -0.101
64 | CAATATTG | 0.199
65 | AACCATAG | 0.0244
66 | AATGTAAG | 0.288
67 | AAATGTTC | 0.346
68 | ACAAATAG | 0.167
69 | AGAGGAAT | -0.012
70 | ATTATCTG | 0.218
71 | CAGACGAG | -0.108
72 | AAAACTAT | 0.217
73 | GAAAGCCA | -0.136
74 | CGGACAAA | 0.297
75 | GAGTAATC | 0.132

Row | Sequence | PBM E-score
76 | CGAGGCAC | -0.109
77 | CCCCTATC | -0.337
78 | CAAATTAA | 0.212
79 | AAAAACCG | 0.134
80 | GTTAATCA | 0.277
81 | ATCTAGAA | 0.214
82 | AGAAATAG | 0.227
83 | GAGAAAAA | 0.155
84 | TCTCCAGA | -0.189
85 | GACATTTA | -0.045
86 | ATTAATGA | 0.354
87 | AATTAAAA | 0.112
88 | CTGGTCCA | -0.17
89 | AACCCCGA | -0.0425
90 | AAGATAAT | 0.307
91 | ATTTTCCC | 0.386
92 | ATTCATCA | 0.171
93 | AAGTTAAC | 0.224
94 | ATAATTCC | 0.348
95 | CCTGTAGC | -0.353
96 | ATCTTCCC | 0.121
97 | AAATAGTC | 0.0679
98 | AAAGTTGT | 0.302
99 | AGCACACA | -0.0313
100 | GTGGAATA | 0.262

Row | Sequence | PBM E-score
101 | CCGATTTA | 0.183
102 | AAATTACC | 0.164
103 | ACTAATAA | 0.276
104 | GAAAAACA | 0.295
105 | GATGCTAC | 0.0488
106 | CTAATCTC | -0.0112
107 | AATTTCGA | 0.0715
108 | GTAAGTCA | 0.0193
109 | GAATTAAA | 0.149
110 | AACATACA | 0.179
111 | CTGGCTTC | -0.174
112 | AAAAGTAT | 0.13
113 | CTGAGCAA | -0.0556
114 | ATATGCAT | 0.02
115 | CCTAAATA | 0.118
116 | AAAAATTG | 0.221
117 | ACGTCAGG | -0.168
118 | ATGTTCCA | 0.332
119 | AGAATTTC | 0.0968
120 | ATATTTAA | 0.372
121 | AAAAAATC | 0.248
122 | CAACAATC | 0.256
123 | AAAAAGCG | 0.112
124 | ACAAAGTA | 0.3
125 | CACCGTGG | -0.311

Row | Sequence | PBM E-score
126 | ATCGTTAA | 0.24
127 | AATTAATC | 0.341
128 | CGGAAATC | 0.067
129 | TTACAAAA | 0.268
130 | GACTAATC | 0.0103
131 | AATAACCG | -0.0165
132 | ACTTTATG | 0.132
133 | AGCCTCTA | -0.114
134 | AATGGTCA | 0.205
135 | CTATATAA | 0.152
136 | AGCTCTGC | -0.255
137 | ATGAAGAG | 0.0478
138 | GATTATCA | 0.19
139 | ATTAATTA | 0.387
140 | AAATCGCT | -0.173
141 | AGATCTTG | -0.00564
142 | AACCTTTC | -0.0863
143 | CTTCTTCC | 0.0741
144 | ATCGAAAT | 0.119
145 | TGAATTAA | 0.226
146 | ATTTCTTG | 0.198
147 | TGGATCAA | 0.377
148 | AAATTTTC | 0.258
149 | AACCATTC | 0.166
150 | AGTTCTAC | 0.0539

Row | Sequence | PBM E-score
151 | ATACGTAT | 0.207
152 | AATTGTTC | 0.339
153 | TACAGATA | 0.291
154 | TCCCACGA | 0.0793
155 | TATAAATA | 0.289
156 | GATTTTCC | 0.416
157 | AACCTCGG | 0.0447
158 | CACGACAA | -0.0495
159 | GTGCGACA | -0.235
160 | ACGGAACT | 0.0148
161 | ATTTACAC | 0.00495
162 | TCGACCGA | -0.0438
163 | ATCTTGAA | 0.187
164 | AGAATGGA | 0.0873
165 | AGATAATA | 0.219
166 | GCGGACTA | -0.0323
167 | GCTGCTAC | -0.175
168 | CCTTGGCC | -0.318
169 | ATTTCCGG | 0.298
170 | AAAATTAA | 0.308
171 | AAATTATC | 0.418
172 | CCTAAATC | 0.0625
